Some test systems named below: SR leukemia; RPMI-8226 leukemia; OVCAR-8 ovarian; OVCAR-5 ovarian; OVCAR-4 ovarian; SK-OV-3 ovarian; IGROV1 ovarian; OVCAR-3 ovarian; HS 578T breast; NCI/ADR-RES ovarian.
Holding throughout (test): NCI-60 one-dose screen, 48 h (100 = growth as untreated, 0 = no growth, -100 = all killed)
Common to all, as to conditions: 10 µM unless noted

SMILES strings stand for the structures. Compounds without any hit were thinned out: in the full panel of roughly 83,000, 20% have a hit.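 Treatment: one concentration, 48 hours, 96-well format. Scoring: percent growth, with anything below 10 considered active.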 The source made the active and inactive calls.

Consider `COc1ccc(NC(=O)Nc2ccc(OCCCCCC(=O)NO)cc2)cc1`, for which the growth in the test on SR leukemia was 71.6% (inactive); with RPMI-8226 leukemia, 97.8% (inactive); with OVCAR-8 ovarian it was 87.8% (inactive); in the test on OVCAR-5 ovarian it was 113% (inactive); in the test with OVCAR-4 ovarian, 122% (inactive); in the test on SK-OV-3 ovarian it was 97.1% (inactive). Further, the growth is 115% (inactive) with IGROV1 ovarian, 103% (inactive) in the test on OVCAR-3 ovarian, 94.1% (inactive) with HS 578T breast and 99.6% (inactive) in the test on NCI/ADR-RES ovarian.

`CO[C@H](C(=O)[C@@H](O)[C@@H](C)O)[C@@H]1Cc2cc3cc(O[C@H]4C[C@@H](O[C@H]5C[C@@H](O)[C@H](O)C(C)O5)[C@H](O)C(C)(O)O4)cc(O)c3c(O)c2C(=O)[C@H]1O[C@H]1C[C@@H](O[C@H]2C[C@@H](O[C@H]3C[C@@H](OC)[C@H](O)C(C)O3)[C@@H](O)C(C)O2)[C@H](O)C(C)O1` (stereo not given in full): the growth with SR leukemia is 24% (inactive); with RPMI-8226 leukemia it was 26.7% (inactive); with OVCAR-8 ovarian, 24.3% (inactive); in the test with OVCAR-5 ovarian, 21% (inactive); in the test on OVCAR-4 ovarian, 42.2% (inactive); in the test with SK-OV-3 ovarian it was 17.3% (inactive). For the same molecule, the growth was 32.6% (inactive) in the test on IGROV1 ovarian, 21.7% (inactive) in the test with OVCAR-3 ovarian, 26.4% (inactive) in the test with HS 578T breast and 102% (inactive) with NCI/ADR-RES ovarian.

Turning to `N#C/C(=C\c1ccc([N+](=O)[O-])cc1)n1nnc2cc(F)c(F)cc21`, the growth in the test with SR leukemia was -0.476% (active); in the test on RPMI-8226 leukemia it was -22.4% (active); in the test on OVCAR-8 ovarian, 11.4% (inactive); with OVCAR-5 ovarian, 21% (inactive); in the test on OVCAR-4 ovarian it was 9.19% (active); in the test on SK-OV-3 ovarian it was 94.2% (inactive). For the same molecule, the growth with IGROV1 ovarian is -10.9% (active); in the test on OVCAR-3 ovarian it was -40.1% (active); in the test with HS 578T breast, 58.4% (inactive); in the test on NCI/ADR-RES ovarian, 9.64% (active).

As to `Nc1nc(N)c2c(n1)NC(c1ccc(Cl)cc1)C1CCc3ccccc3C1=N2` (stereo not given), the growth in the test with SR leukemia was 33.1% (inactive); in the test with RPMI-8226 leukemia it was 41.9% (inactive); in the test with OVCAR-8 ovarian, 70.7% (inactive); in the test on OVCAR-5 ovarian, 103% (inactive); in the test on OVCAR-4 ovarian, 39.2% (inactive); in the test on SK-OV-3 ovarian, 66.8% (inactive). Also, the growth in the test with IGROV1 ovarian was 77.2% (inactive); with OVCAR-3 ovarian, 40.5% (inactive); in the test on HS 578T breast it was 80.9% (inactive); with NCI/ADR-RES ovarian it was 52.5% (inactive).

Turning to `N=C(N)c1ccc(-c2ccc(-c3ccccc3)s2)cc1`, the growth with SR leukemia was 7.19% (active); in the test with RPMI-8226 leukemia it was -4.15% (active); in the test with OVCAR-8 ovarian, 38.1% (inactive); in the test with OVCAR-5 ovarian, 61.4% (inactive); in the test on OVCAR-4 ovarian it was 45.8% (inactive); in the test with SK-OV-3 ovarian, 85.2% (inactive). Besides, the growth was 60.2% (inactive) in the test with IGROV1 ovarian, 53.7% (inactive) in the test with OVCAR-3 ovarian, 87.8% (inactive) in the test on HS 578T breast and 89.2% (inactive) with NCI/ADR-RES ovarian.

On to `NC(N)=NS(=O)(=O)c1ccc(NC2=C(I)C(=O)c3ncccc3C2=O)cc1`, for which the growth in the test with SR leukemia is 104% (inactive); in the test with RPMI-8226 leukemia it was 104% (inactive); in the test on OVCAR-8 ovarian, 97.2% (inactive); with OVCAR-5 ovarian, 112% (inactive); in the test on OVCAR-4 ovarian, 93% (inactive); in the test with SK-OV-3 ovarian, 87.8% (inactive). The growth in the test with IGROV1 ovarian is 97.5% (inactive); in the test with OVCAR-3 ovarian it was 95.3% (inactive); in the test with HS 578T breast, 103% (inactive); in the test with NCI/ADR-RES ovarian it was 94.1% (inactive).

Take `COc1cc(-c2nc3c(ncc4ccc(=O)n(-c5ccccc5)c43)s2)cc(OC)c1OC`: the growth in the test on SR leukemia was 74.5% (inactive); in the test with RPMI-8226 leukemia, 52.9% (inactive); in the test with OVCAR-8 ovarian, 88.3% (inactive); with OVCAR-5 ovarian it was 73.5% (inactive); with OVCAR-4 ovarian, 72.8% (inactive); in the test with SK-OV-3 ovarian, 80% (inactive). Also, the growth was 53.5% (inactive) with IGROV1 ovarian, 79.7% (inactive) with OVCAR-3 ovarian, 52.6% (inactive) in the test on HS 578T breast and 73.1% (inactive) in the test on NCI/ADR-RES ovarian.

In the case of `C=CC(=O)Nc1ccc(Nc2nccc(-c3ccc(N4CCCC4)c(C#N)c3)n2)cc1`, the growth is -3.35% (active) in the test on SR leukemia; -10.3% (active) with RPMI-8226 leukemia; 65.9% (inactive) with OVCAR-8 ovarian; 73.4% (inactive) in the test on OVCAR-5 ovarian; 47.3% (inactive) in the test on OVCAR-4 ovarian; 8.26% (active) in the test with SK-OV-3 ovarian. Moreover, the growth in the test with IGROV1 ovarian is 35.9% (inactive); in the test on OVCAR-3 ovarian, 14.1% (inactive); with HS 578T breast, -5% (active); in the test on NCI/ADR-RES ovarian it was 57.2% (inactive).

Turning to `O=C(Cc1ccccc1)Nc1cccc(N=Cc2ccccc2O)c1`, the growth in the test with SR leukemia was 117% (inactive); in the test with RPMI-8226 leukemia it was 113% (inactive); in the test with OVCAR-8 ovarian, 98% (inactive); in the test on OVCAR-5 ovarian, 114% (inactive); in the test on OVCAR-4 ovarian it was 102% (inactive); in the test on SK-OV-3 ovarian it was 106% (inactive). Moreover, the growth with IGROV1 ovarian was 111% (inactive); with OVCAR-3 ovarian, 93.2% (inactive); with HS 578T breast it was 108% (inactive); in the test with NCI/ADR-RES ovarian, 105% (inactive).

As for `C#CCOc1cccc(-c2ncnc3cc(NC(=O)C=C)ccc23)c1`, the growth with SR leukemia was 5.05% (active); in the test with RPMI-8226 leukemia it was 21.1% (inactive); with OVCAR-8 ovarian, 38.3% (inactive); in the test on OVCAR-5 ovarian, 38.5% (inactive); with OVCAR-4 ovarian it was 70.9% (inactive); in the test with SK-OV-3 ovarian, 79.9% (inactive). Also, the growth is 33.5% (inactive) in the test on IGROV1 ovarian, 28.6% (inactive) in the test on OVCAR-3 ovarian, 24.6% (inactive) in the test with HS 578T breast and 53.5% (inactive) in the test on NCI/ADR-RES ovarian.

In the case of `O=C(Nc1ccc(Br)cc1)C1=NCCCCN1`, the growth is 107% (inactive) with SR leukemia; 94.3% (inactive) in the test with RPMI-8226 leukemia; 74.8% (inactive) in the test on OVCAR-8 ovarian; 84.6% (inactive) in the test on OVCAR-5 ovarian; 96.5% (inactive) in the test on OVCAR-4 ovarian; 96.1% (inactive) with SK-OV-3 ovarian. Besides, the growth was 87.5% (inactive) in the test on IGROV1 ovarian, 103% (inactive) with OVCAR-3 ovarian, 97.1% (inactive) in the test with HS 578T breast and 82.5% (inactive) in the test with NCI/ADR-RES ovarian.

Regarding `FC(F)(F)Oc1cccc(-c2cnc3ccc(-c4ccncc4)nn23)c1`, the growth with SR leukemia is 4.36% (active); with RPMI-8226 leukemia, 15.9% (inactive); with OVCAR-8 ovarian, 14.3% (inactive); in the test on OVCAR-5 ovarian it was 16.5% (inactive); in the test on OVCAR-4 ovarian, 47% (inactive); with SK-OV-3 ovarian, -19.3% (active). Further, the growth in the test with IGROV1 ovarian was 12.1% (inactive); in the test on OVCAR-3 ovarian it was 8.85% (active); in the test with HS 578T breast, 23.4% (inactive); in the test on NCI/ADR-RES ovarian, 11.6% (inactive).

Take `C=CCN1C(=O)c2cccc3c(N4CCOCC4)ccc(c23)C1=O`: the growth in the test on SR leukemia was -9.38% (active); with RPMI-8226 leukemia, -25.8% (active); in the test on OVCAR-8 ovarian, 20.7% (inactive); in the test with OVCAR-5 ovarian it was 21.4% (inactive); in the test with OVCAR-4 ovarian it was 14.4% (inactive); with SK-OV-3 ovarian, 13.9% (inactive). The growth in the test with IGROV1 ovarian was -14.5% (active); in the test on OVCAR-3 ovarian it was -66.4% (active); in the test on HS 578T breast it was 4.58% (active); in the test with NCI/ADR-RES ovarian it was 6.06% (active).

`Cc1ccc(-c2nc(-c3cn(C)c4ncccc34)cs2)cc1`: the growth in the test with SR leukemia was 3.67% [100 µM] (active); in the test with RPMI-8226 leukemia it was -7.33% [100 µM] (active); in the test with OVCAR-8 ovarian, -3.32% [100 µM] (active); in the test with OVCAR-5 ovarian, -5.34% [100 µM] (active); in the test on OVCAR-4 ovarian, -21.5% [100 µM] (active); with SK-OV-3 ovarian, -33.7% [100 µM] (active). Besides, the growth with IGROV1 ovarian was -0.0952% [100 µM] (active); with OVCAR-3 ovarian it was -28.5% [100 µM] (active); with HS 578T breast it was 13.7% [100 µM] (inactive); with NCI/ADR-RES ovarian, -24.9% [100 µM] (active).
